Assay outcomes deposited in PubChem BioAssay by The Scripps Research Institute Molecular Screening Center.
Most compounds without a hit are left out; they make up all but 3.4% or so of the library.
FBW7 act: human FBW7 E3 ligase activation, primary screen. Q969H0. AlphaScreen FBW7–phospho-cyclin E peptide binding, activator screen. normalized activity (activation), % at 26.1 µM. 650,000 tested, 0.13% active; in the data active means normalized activity above about 1.9%;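 further: purified mutant Fbw7 with reduced substrate affinity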
MITF inh: blocks human microphthalmia-associated transcription factor. O75030. AlphaScreen MITF homodimerization, bead proximity signal. inhibition, % at 2.6 µM. 650,000 tested, 0.91% active. AID 1259374; in the data active means inhibition above about 50%;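 further: 0% = vehicle wells with protein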
GPR151 ag: activators of human GPR151 | Q8TDV0 | PathHunter beta-arrestin GPR151 cells, luminescence | activation, % at 11.2 µM | 650,000 tested, 1% active | AID 1508602; in the data active means activation above about 4.9%;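 further: 0% = median of compound wells and 100% = cells with positive control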
TEAD-YAP block: TEAD-YAP interaction inhibition. 640,000 tested, 1.4% active. HEK-TIYL cells, TEAD-Gal4/YAP UAS-luciferase luminescence. inhibition, % at 9.12 µM; in the data active means inhibition above about 32%;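 further: 0% = median of test compound wells and 100% = reference inhibitor wells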
An asterisk follows results filed as active.

SMILES | FBW7 act | MITF inh | GPR151 ag | TEAD-YAP block
COc1cc(/C=N/NC(=O)c2n[nH]c3c2CCC3)ccc1O | 0 | 10 | 2 | 47*
NS(=O)(=O)c1ccc(N/N=C/c2ccc(O)c(O)c2O)c([N+](=O)[O-])c1 | 0 | 70* | 3 | 2
COc1cccc(/C=N/NC(=O)c2ccc(Cn3nc(C)cc3C)cc2)c1O | 0 | 29 | 0 | 53*
CCN1CCN(Cc2ccc3cccnc3c2O)CC1 | -1 | 94* | 3 | 29
Cc1ccc(CN(Cc2ccco2)C(=S)NCC(=O)NCc2ccc3c(c2)OCO3)cc1 | 0 | 6 | 1 | 7
COc1ccccc1Oc1ccc(C(N)=O)cc1[N+](=O)[O-] | 0 | -6 | 1 | -4
Cc1ccc(C)n1-c1cc(C(=O)O)ccc1Cl | -1 | 76* | -1 | 6
O=C(O)c1nccnc1C(=O)Nc1ccc([N+](=O)[O-])cc1 | 0 | 2 | 0 | 8
Cn1c(=O)cc(OCCCC(=O)Nc2ccc(Cl)cn2)c2ccccc21 | 0 | 5 | 0 | 43*
CC(=O)NC(c1ccc(Cl)cc1Cl)c1cc([N+](=O)[O-])c2cccnc2c1O (centres undefined) | -2 | 58* | 1 | 31
Cc1ccc(Oc2ncnc3c2cnn3-c2ccccc2)cc1 | 0 | 8 | 1 | 51*
COc1ccccc1-n1cnc2cc(NCc3cccc(OC)c3OC)ccc21 | 0 | -4 | -2 | -9
CCCCCCSc1nnc2c(n1)OC(/C=C/c1ccco1)Nc1ccccc1-2 (centres undefined) | 0 | -9 | -2 | 10
COc1cc2c(cc1O)CC[C@@H]1[C@@H]2CC[C@]2(C)[C@@H](O)CC[C@@H]12 | 0 | 17 | -1 | 53*
Cc1ccc(S(=O)Cc2ccc(C(=O)N3CCN(c4ccccc4)CC3)o2)cc1 (centres undefined) | 0 | 2 | 0 | 50*
COC(=O)c1sc2nc3c(c(-c4ccc(C)o4)c2c1N)CCCC3 | 0 | -7 | 3 | 5
Fc1ccc(-c2csc3ncnc(Oc4cccc5cccnc45)c23)cc1 | 0 | 8 | 0 | -1
CC[n+]1ccc(/C=C2\C=Cc3ccc(C)cc3N2C)cc1 | 0 | 2 | 1 | -1
O=c1c(Nc2ccccc2)c(-c2ccc(Cl)cc2)c1=O | 0 | 9 | -1 | 47*
CCOc1cccc(NC(=O)C2CC(=O)N(C)C(=Nc3ccc(Br)cc3)S2)c1 (centres undefined) | 0 | 1 | 0 | -5
CC(=O)NC1=NC(=O)/C(=C/c2ccc(-c3ccc(Cl)cc3)o2)S1 | 0 | -2 | 0 | -12
O=C(Nc1cc([N+](=O)[O-])ccc1F)c1ccc(Br)cc1 | 0 | -9 | 3 | 39*
O=C(N/N=C/c1ccc(O)c(O)c1)c1cc(O)cc(O)c1 | 0 | 19 | -1 | 17
CC[n+]1c(-c2ccc(C)cc2)csc1Nc1ccc(NC(C)=O)cc1 | 0 | 12 | 1 | 62*
COc1ccc(CN2CCN(Cc3cc(OC)ccc3O)CC2)cc1 | 0 | 83* | 0 | -1
SMILES | FBW7 act | MITF inh | GPR151 ag | TEAD-YAP block
Cc1ccnc(NC(c2ccccn2)c2ccc3cccnc3c2O)c1 (centres undefined) | -1 | 70* | -1 | 71*
O=C1CCN(C(=O)c2ccc(-c3nc4ccccc4s3)s2)CC1 | 0 | 13 | -11 | 99*
C=CCn1c(Cl)c(/C=N/NC(=O)OCC)s/c1=N\S(=O)(=O)c1cccs1 | 1 | 8 | 4 | 45*
COc1ccccc1N1CCN(Cc2cc(COCc3ccccc3)c3cccnc3c2O)CC1 | -1 | 49 | 0 | 74*
CC[n+]1c(-c2ccc(C)cc2)csc1Nc1c(C)cc(C)cc1C | 0 | 22 | 3 | 5
COC(=O)C(Cc1c[nH]c2ccccc12)NC(=O)C(C)C (centres undefined) | 0 | 24 | 1 | 3
CCN(C(=O)COc1ccc(Cl)cc1)C1CCCCC1 | 0 | 0 | -1 | -9
COc1ccc(CCNC(=O)C(=O)NCc2ccco2)cc1 | 1 | 13 | 1 | 34*
c1ccc(-c2cc(-c3ccccc3)[n+](CCc3c[nH]c4ccccc34)c(-c3ccccc3)c2)cc1 | 0 | 10 | 2 | 70*
Cc1ccccc1NC(=O)COc1ccc(Br)cc1C=O | 0 | 10 | 0 | 45*
